This is an account of results in PubChem BioAssay (Tox21).

A number with no mark means an inactive call. Results filed as inconclusive are left out. Active and inactive are the calls of the source. Unless noted, calls follow the shape of the dose curve; as a rule, active = well fitted curve in the direction sought with a large enough effect in the repeat runs; inconclusive = weak or mixed curves; inactive = no such curve, though single readings can be large; an effect the other way counts as inactive or inconclusive.

Experiment [1] is described as follows: qHTS assay to identify small molecule antagonists of the sonic hedgehog signaling (Shh) pathway (AID 1259369; calls by dose curve; also: nearly all actives have a fitted effect of over 45% in size). A digest of the protocol: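 Stable Gli1-Luc reporter NIH/3T3 clone; quantitative HTS in stimulated mode with conditioned medium. Luminescence measured after 24hr compound treatment at 37 C.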
Experiment [2] has as its target Estrogen receptor beta (Homo sapiens) (UniProt Q92731). Briefly: qHTS assay to identify small molecule agonists of the estrogen receptor beta (ER-beta) signaling pathway (AID 1259377; active = well fitted activation curve with a large enough effect in the signal ratio in the repeat runs, not every such curve was filed as active; the % refers to the signal ratio). The gist of the method:
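Measured by fluorescence intensity from a B/G FRET beta-lactamase substrate (2 h, room temperature) in ER-beta-UAS-bla HEK293T cells treated with DMSO-dissolved compounds for 16 hr at 37C and 5% CO2.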
In general terms: qHTS replaces the single test concentration by a dilution series.

The target is the same in experiment [3]. Nature of the experiment: qHTS assay to identify small molecule antagonists of the estrogen receptor beta (ER-beta) signaling pathway (AID 1259378; active = well fitted inhibition curve with a large enough effect in the signal ratio in the repeat runs, not every such curve was filed as active; the % refers to the signal ratio). A digest of the protocol:
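Antagonist mode: compounds added to beta-lactamase reporter HEK293T ER-beta-UAS cells stimulated with E2 (1nM final), 16 hr at 37C. LiveBLAzer B/G FRET substrate, 2 hours room temperature, fluorescence read-out.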

Experiment [4] can be described thus: qHTS assay to identify small molecule agonists of the androgen receptor (AR) signaling pathway in the presence of an antagonist - cell viability counter screen (AID 1259379).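 Also: MDA-kb2 human breast cancer cells carrying an MMTV luciferase reporter; series mostly up to about 92 µM; nearly all actives have a fitted effect of over 25% in size.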 A digest of the protocol: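 Nilutamide-containing (3.0uM final) MDA-kb2 cultures, 3,000 cells/well, were treated with compounds across 15 concentrations. After 16 hr at 37C with no CO2, cell viability was determined by CellTiter-Fluor fluorescence in the luciferase assay wells.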

A short description of experiment [5]: qHTS assay to identify small molecule agonists of the estrogen receptor beta (ER-beta) signaling pathway - cell viability counter screen (AID 1259380). Also: nearly all actives have a fitted effect of over 30% in size. The gist of the method:
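Steps: plate ER-beta-UAS-bla HEK293T cells, rest 6 hr; add compounds in DMSO; incubate 16 hr at 37C, 5% CO2; add FRET substrate 2 hr; add CellTiter-Glo, wait 30 min at room temperature; read luminescence.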

Experiment [6] in a line: qHTS assay to identify small molecule agonists or antagonists of the thyroid stimulating hormone receptor (TSHR) signaling pathway - wild type cell line counter screen (AID 1259384; calls by dose curve). The gist of the method: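 Counter screen in untransfected Hek293: compounds (15-point titration, triplicate) plus phosphodiesterase inhibitor Ro20-1724 added after 18 h plating; 30 min RT. Intracellular cAMP via competitive d2/cryptate immunoassay, 1 h incubation.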

Experiment [7] deals with Thyrotropin receptor (Homo sapiens) (UniProt P16473). Nature of the experiment: qHTS assay to identify small molecule antagonists of the thyroid stimulating hormone receptor (TSHR) signaling pathway (AID 1259385; calls by dose curve; also: nearly all actives have a fitted effect of over 20% in size). A digest of the protocol: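 Antagonist mode: compound-treated TSHR-expressing HEK293 cells were stimulated with 1.5 ng/mL TSH (final) in presence of Ro20-1724 for 30 min at RT. HTRF cAMP detection after 1 h; each compound tested at 15 concentrations, triplicate.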

A short description of experiment [8]: qHTS assay to identify small molecule agonists of the estrogen receptor alpha (ER-alpha) signaling pathway in the presence of an antagonist - cell viability counter screen (AID 1259386).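 Also: series mostly up to about 92 µM; cells exposed to compounds for 22 h at 37 °C before the viability read; nearly all actives have a fitted effect of over 30% in size.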 A digest of the protocol: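 In this counter screen, compound effects on VM7Luc4E2 viability were tested in the presence of the antagonist ICI-182,780 at 10.0nM final. Compounds were dosed at 15 concentrations, exposure lasted 22hr, and the CellTiter-Fluor signal was read.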

Experiment [9] deals with Progesterone receptor (Homo sapiens) (UniProt P06401). Briefly: qHTS assay to identify small molecule antagonists of the progesterone receptor (PR) signaling pathway (AID 1346795; active = well fitted inhibition curve with a large enough effect in the signal ratio in the repeat runs, not every such curve was filed as active; the % refers to the signal ratio). A digest of the protocol:
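After 6 hr plating at 37C in 2% stripped-serum medium, PR-UAS-bla HEK293T cells got compounds, then 1 nM R5020. Sixteen hours later, LiveBLAzer substrate was applied for 2 hr at room temperature and fluorescence was recorded.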

Experiment [10] can be described thus: qHTS assay to identify small molecule antagonists of the progesterone receptor (PR) signaling pathway - cell viability counter screen (AID 1346798). Also: series mostly up to about 92 µM; nearly all actives have a fitted effect of over 50% in size. A digest of the protocol: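 Viability was determined by ATP-based luminescence (CellTiter-Glo) in PR-UAS-bla HEK293T cells cultured in 2% charcoal-stripped serum and incubated 16 hr with compounds under R5020 stimulation.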

The nature of experiment [11]: qHTS assay to identify small molecule agonists of the progesterone receptor (PR) signaling pathway - cell viability counter screen (AID 1346799; calls by dose curve; also: nearly all actives have a fitted effect of over 45% in size). The gist of the method:
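Viability was scored by ATP luminescence (CellTiter-Glo, 30 min, room temperature) in the same wells used for the reporter readout, after 16 hr compound exposure of PR-UAS-bla HEK293T cells.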

Experiment [12] can be described thus: qHTS assay to identify small molecule antagonists of the TGF-beta/Smad signaling pathway - cell viability counter screen (AID 1346824). Also: nearly all actives have a fitted effect of over 50% in size. The gist of the method:
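Cytotoxicity counter-screen run in the same wells as the beta-lactamase Smad reporter read: CellTiter-Glo luminescence after 30 min at room temperature. HEK 293T SBE-bla cells had 5 hr compound exposure at 37 C with TGF-beta1 (0.25 ng/mL stock).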

A short description of experiment [13]: qHTS assay to identify small molecule agonists of the TGF-beta/Smad signaling pathway - cell viability counter screen (AID 1346829). Also: top concentration of the series differs between compounds; nearly all actives have a fitted effect of over 45% in size. The gist of the method:
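Here the cytotoxicity of library compounds is measured in SBE-bla HEK 293T cells treated for 5 hr, using CellTiter-Glo added to wells already read for the beta-lactamase reporter.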

Experiment [14] is described as follows: qHTS assay to identify small molecule agonists of the TGF-beta/Smad signaling pathway (AID 1346859; active = well fitted activation curve with a large enough effect in the signal ratio in the repeat runs, not every such curve was filed as active; the % refers to the signal ratio; also: series mostly up to about 77 µM). The gist of the method:
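Dual-wavelength fluorescence (460/530 nm emission) quantified beta-lactamase expression under the Smad binding element in HEK 293T cells following 5 hr compound treatment at 37 C.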

In experiment [15] the target is Androgen receptor (Homo sapiens) (UniProt P10275). Nature of the experiment: qHTS assay to identify small molecule agonists of the androgen receptor (AR) signaling pathway in the presence of an antagonist (AID 1259381; calls by dose curve; also: nearly all actives have a fitted effect of over 15% in size; also: potency is read from the fitted curve at half-maximal effect). A digest of the protocol:
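Reporter-gene luminescence from MDA-kb2 cells exposed 16hr at 37C (0% CO2) to 15-point compound titrations with 3.0uM final nilutamide as AR antagonist.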

Experiment [16] can be described thus: qHTS assay to identify small molecule antagonists of the estrogen receptor beta (ER-beta) signaling pathway - cell viability counter screen (AID 1259382).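 Also: HEK293T cells carrying ER-beta-UAS-bla reporter stimulated with estradiol; series mostly up to about 92 µM; nearly all actives have a fitted effect of over 55% in size.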 A digest of the protocol:
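Viability is scored by CellTiter-Glo luminescence (30 min, room temperature) in ER-beta-UAS-bla HEK293T wells already read for reporter fluorescence. Compound exposure lasts 16 hr at 37C alongside 1nM 17-beta-estradiol in charcoal-stripped serum medium.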

In experiment [17] the target is Estrogen receptor (Homo sapiens) (UniProt P03372). Nature of the experiment: qHTS assay to identify small molecule agonists of the estrogen receptor alpha (ER-alpha) signaling pathway in the presence of an antagonist (AID 1259383; calls by dose curve; also: top concentration of the series differs between compounds; nearly all actives have a fitted effect of over 15% in size). A digest of the protocol:
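Readout was ERE-driven luciferase luminescence in VM7Luc4E2 cells, which express full-length ER-alpha endogenously. Compounds were tested at 15 concentrations for 22hr alongside 10.0nM ICI-182,780 (final concentration).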

Experiment [18] concerns the target Progesterone receptor (Homo sapiens) (UniProt P06401). Nature of the experiment: qHTS assay to identify small molecule agonists of the progesterone receptor (PR) signaling pathway (AID 1346784; calls by dose curve; also: nearly all actives have a fitted effect of over 30% in size; also: potency is read from the fitted curve at half-maximal effect). The gist of the method:
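The screen uses PR-UAS-bla HEK 293T cells in charcoal-stripped serum (2%). Compounds are applied for 16 hr at 37C after a 6 hr pre-incubation, and reporter activity is detected with a FRET beta-lactamase substrate after 2 hr at room temperature.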

Experiment [19] has as its target Thyrotropin-releasing hormone receptor (Homo sapiens) (UniProt P34981). Nature of the experiment: qHTS assay to identify small molecule agonists of the thyrotropin-releasing hormone receptor (TRHR) signaling pathway (AID 1346891; calls by dose curve;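 also: HEK293 cells expressing TRHR with calcium dye readout; series mostly up to about 58 µM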). A digest of the protocol: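 Kinetic fluorescence (3 min, 1 s intervals) reported intracellular calcium after compound transfer onto TRHR-Hek293 cells pre-loaded with dye for 2 h at 37 °C.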

The target is the same in experiment [20]. Briefly: qHTS assay to identify small molecule antagonists of the thyrotropin-releasing hormone receptor (TRHR) signaling pathway (AID 1346877; active = well fitted inhibition curve with a large enough effect in the repeat runs, not every such curve was filed as active; also: series mostly up to about 51 µM). The gist of the method: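 Kinetic fluorescence (3 min, 1 s resolution) following stimulation with TRH at 1 nM final; HEK293 cells bearing human TRHR; 5 min compound preincubation at RT; concentration-response over 15 points, triplicates.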

Sequence of Thyrotropin receptor (Homo sapiens) (P16473 whole entry, looked up): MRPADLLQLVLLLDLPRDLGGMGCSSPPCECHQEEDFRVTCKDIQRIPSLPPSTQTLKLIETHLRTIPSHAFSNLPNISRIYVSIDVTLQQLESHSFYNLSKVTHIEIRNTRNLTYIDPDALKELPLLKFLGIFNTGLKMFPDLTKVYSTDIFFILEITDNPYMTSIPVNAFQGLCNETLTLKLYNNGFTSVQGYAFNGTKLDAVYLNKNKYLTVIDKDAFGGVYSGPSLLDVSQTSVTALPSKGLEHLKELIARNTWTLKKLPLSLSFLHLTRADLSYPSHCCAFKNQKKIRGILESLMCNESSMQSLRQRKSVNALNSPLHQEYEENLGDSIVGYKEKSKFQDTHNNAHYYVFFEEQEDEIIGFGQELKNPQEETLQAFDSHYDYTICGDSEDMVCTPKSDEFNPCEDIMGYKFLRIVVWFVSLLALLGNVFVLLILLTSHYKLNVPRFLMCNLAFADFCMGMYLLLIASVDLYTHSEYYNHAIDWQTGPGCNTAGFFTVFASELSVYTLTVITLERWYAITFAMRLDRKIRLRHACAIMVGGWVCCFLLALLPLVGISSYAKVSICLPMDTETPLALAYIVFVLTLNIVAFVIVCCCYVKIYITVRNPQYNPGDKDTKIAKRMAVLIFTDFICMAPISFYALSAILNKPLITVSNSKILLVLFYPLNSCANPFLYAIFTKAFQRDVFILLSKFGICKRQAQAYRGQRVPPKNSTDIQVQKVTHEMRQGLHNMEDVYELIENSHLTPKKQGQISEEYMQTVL
Sequence of Estrogen receptor (Homo sapiens) (P03372 whole entry, looked up): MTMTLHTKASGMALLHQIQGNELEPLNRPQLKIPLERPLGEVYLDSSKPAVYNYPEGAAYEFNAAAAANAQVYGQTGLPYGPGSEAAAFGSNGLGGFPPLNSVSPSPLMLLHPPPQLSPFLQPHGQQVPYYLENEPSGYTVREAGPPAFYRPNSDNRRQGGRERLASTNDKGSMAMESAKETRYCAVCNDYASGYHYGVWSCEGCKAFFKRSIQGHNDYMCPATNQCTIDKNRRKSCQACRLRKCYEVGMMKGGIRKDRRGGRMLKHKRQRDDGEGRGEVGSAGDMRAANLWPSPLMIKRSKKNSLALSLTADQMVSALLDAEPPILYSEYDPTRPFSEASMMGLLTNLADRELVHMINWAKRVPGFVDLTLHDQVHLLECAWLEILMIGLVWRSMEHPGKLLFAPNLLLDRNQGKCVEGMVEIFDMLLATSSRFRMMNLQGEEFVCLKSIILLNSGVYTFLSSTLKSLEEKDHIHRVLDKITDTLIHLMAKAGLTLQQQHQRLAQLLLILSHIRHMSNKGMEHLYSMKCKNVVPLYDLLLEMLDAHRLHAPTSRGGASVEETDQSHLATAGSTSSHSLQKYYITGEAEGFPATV
Sequence of Thyrotropin-releasing hormone receptor (Homo sapiens) (P34981 whole entry, looked up): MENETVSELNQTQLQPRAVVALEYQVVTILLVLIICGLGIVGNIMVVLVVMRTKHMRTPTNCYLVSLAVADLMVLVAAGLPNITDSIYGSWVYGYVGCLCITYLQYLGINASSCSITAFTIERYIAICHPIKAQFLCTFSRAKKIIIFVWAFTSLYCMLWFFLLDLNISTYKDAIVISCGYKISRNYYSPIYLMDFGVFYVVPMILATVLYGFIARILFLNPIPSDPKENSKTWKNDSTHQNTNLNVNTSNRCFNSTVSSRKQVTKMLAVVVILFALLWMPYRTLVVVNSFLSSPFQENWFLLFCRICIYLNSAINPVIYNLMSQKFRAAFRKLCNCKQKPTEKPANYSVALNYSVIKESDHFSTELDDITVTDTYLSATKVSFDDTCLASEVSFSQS
Sequence of Estrogen receptor beta (Homo sapiens) (Q92731 whole entry, looked up): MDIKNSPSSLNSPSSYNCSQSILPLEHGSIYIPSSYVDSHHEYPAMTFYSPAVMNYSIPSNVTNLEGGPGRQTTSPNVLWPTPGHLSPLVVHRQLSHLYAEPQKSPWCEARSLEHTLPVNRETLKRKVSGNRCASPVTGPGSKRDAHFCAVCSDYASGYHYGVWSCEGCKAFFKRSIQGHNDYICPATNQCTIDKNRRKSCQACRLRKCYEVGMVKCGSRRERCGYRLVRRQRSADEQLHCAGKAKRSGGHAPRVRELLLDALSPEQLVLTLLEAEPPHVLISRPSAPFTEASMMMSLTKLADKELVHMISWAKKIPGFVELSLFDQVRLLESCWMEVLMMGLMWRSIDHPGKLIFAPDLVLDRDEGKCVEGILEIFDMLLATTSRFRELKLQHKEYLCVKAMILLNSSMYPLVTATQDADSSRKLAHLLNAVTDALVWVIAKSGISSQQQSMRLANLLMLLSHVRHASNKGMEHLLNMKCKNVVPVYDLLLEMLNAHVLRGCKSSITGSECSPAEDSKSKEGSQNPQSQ
Sequence of Progesterone receptor (Homo sapiens) (P06401 whole entry, looked up): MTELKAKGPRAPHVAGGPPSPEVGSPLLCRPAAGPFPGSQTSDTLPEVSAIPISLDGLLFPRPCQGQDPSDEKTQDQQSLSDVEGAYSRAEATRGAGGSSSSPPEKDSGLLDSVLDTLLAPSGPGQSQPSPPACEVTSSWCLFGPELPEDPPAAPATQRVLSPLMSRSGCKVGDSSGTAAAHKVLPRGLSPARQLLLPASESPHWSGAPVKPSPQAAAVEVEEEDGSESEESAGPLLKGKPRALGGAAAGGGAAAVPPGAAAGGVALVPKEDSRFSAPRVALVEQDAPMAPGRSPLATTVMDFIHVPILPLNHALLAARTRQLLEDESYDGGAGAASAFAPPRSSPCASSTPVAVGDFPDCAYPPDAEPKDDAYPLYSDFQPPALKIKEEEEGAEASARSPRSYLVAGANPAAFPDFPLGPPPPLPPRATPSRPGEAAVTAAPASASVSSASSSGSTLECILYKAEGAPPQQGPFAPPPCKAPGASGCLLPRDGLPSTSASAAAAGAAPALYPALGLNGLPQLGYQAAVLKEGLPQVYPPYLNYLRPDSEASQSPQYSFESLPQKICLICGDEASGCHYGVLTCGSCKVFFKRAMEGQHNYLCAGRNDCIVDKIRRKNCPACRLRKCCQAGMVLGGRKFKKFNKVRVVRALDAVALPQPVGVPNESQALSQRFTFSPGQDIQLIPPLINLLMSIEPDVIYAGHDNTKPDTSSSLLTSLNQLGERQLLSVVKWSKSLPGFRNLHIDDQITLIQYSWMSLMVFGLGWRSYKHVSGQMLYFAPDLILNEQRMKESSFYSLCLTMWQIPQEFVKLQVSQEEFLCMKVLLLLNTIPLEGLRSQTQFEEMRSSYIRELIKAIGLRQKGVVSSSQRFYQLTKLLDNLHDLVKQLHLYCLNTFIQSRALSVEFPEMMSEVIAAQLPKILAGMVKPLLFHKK
Sequence of Androgen receptor (Homo sapiens) (P10275 whole entry, looked up): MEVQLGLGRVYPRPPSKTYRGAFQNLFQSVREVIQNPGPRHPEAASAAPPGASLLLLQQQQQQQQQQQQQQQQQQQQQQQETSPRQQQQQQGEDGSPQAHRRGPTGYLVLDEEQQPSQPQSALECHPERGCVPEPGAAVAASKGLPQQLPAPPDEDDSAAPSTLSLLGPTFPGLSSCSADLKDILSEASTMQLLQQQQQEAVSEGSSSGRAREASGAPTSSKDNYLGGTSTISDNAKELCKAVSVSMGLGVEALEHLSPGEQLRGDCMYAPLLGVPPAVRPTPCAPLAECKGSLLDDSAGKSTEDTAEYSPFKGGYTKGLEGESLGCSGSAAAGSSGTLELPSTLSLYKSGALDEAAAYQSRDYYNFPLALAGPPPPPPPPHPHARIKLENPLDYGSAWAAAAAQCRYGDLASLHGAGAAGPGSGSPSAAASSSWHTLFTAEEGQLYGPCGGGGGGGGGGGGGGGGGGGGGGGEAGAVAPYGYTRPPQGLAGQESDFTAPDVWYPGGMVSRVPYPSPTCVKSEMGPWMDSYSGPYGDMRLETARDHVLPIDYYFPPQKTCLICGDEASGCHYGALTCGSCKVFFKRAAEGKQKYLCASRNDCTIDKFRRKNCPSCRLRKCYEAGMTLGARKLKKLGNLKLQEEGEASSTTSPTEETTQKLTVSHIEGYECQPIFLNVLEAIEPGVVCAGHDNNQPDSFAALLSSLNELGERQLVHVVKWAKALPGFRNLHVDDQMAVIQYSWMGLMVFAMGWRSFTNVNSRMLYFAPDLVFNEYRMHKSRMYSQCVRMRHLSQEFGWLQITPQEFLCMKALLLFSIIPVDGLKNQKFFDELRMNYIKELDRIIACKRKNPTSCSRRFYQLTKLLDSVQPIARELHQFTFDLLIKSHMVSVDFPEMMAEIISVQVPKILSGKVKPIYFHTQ

With `C1CCCNCCC1`, the Potency result in [1], in experiment [2], in experiment [3], in [4], in [5] and in experiment [6] was “inactive” in each case. In addition, the Potency result in experiment [7], in experiment [8], in [9], in [10], in experiment [11] and in [12] was “inactive” in each case. For the same molecule, the Potency entry in experiment [14] was “inactive”. Besides, the result in [13] was inactive.
Regarding `CCCCC(=O)OCC(=O)[C@H]1[C@H](C)C[C@H]2[C@@H]3C[C@H](F)C4=CC(=O)C=C[C@]4(C)[C@@]3(F)[C@@H](O)C[C@@]21C`, the Potency result in [1], in experiment [2], in experiment [3], in experiment [16], in experiment [17] and in [6] was “inactive” throughout. Also, the Potency entry in experiment [7], in experiment [8], in experiment [9], in experiment [10], in experiment [12] and in experiment [14] was “inactive” in each case. Further, the Potency in experiment [15] was 6.7 nM (active); in experiment [18] it was 13.3 nM (active). The call in experiment [13] was inactive.
As for `COc1ccc(C)cc1[N+](=O)[O-]`, the Potency entry in [1], in experiment [2], in experiment [3], in [4], in experiment [5] and in experiment [6] was “inactive” throughout. The Potency result in [8], in experiment [9], in [10], in [11], in experiment [12] and in experiment [14] was “inactive” throughout. Also, the Potency entry in [19] was “inactive”. In addition, in experiment [13], the molecule was classed as inactive.
For `CC1OC(=O)C(C)OC1=O` (stereo not drawn), the Potency result in [1], in [2], in experiment [3], in experiment [4], in [16] and in [17] was “inactive” throughout. For the same molecule, the Potency entry in experiment [6], in [7], in experiment [8], in experiment [10], in experiment [11] and in [12] was “inactive” each time. The Potency entry in [14] and in [19] was “inactive” each time. Also, the outcome in [13] and in experiment [20] was inactive.
Turning to `O=C(O)c1ccccc1Cl`, the Potency entry in experiment [1], in experiment [2], in experiment [3], in experiment [5], in experiment [16] and in experiment [6] was “inactive” each time. The Potency entry in [7], in [8], in experiment [18], in experiment [9], in [10] and in experiment [11] was “inactive” in each case. The Potency entry in [12], in experiment [14] and in experiment [19] was “inactive” throughout. In addition, the molecule was called inactive in [13] and in experiment [20].
Regarding `c1ccc(-c2ccccn2)nc1`, the Potency entry in [1], in experiment [2], in experiment [4], in [5], in [15] and in experiment [17] was “inactive” throughout. In addition, the Potency entry in experiment [6], in experiment [7], in experiment [8], in experiment [18], in [10] and in [12] was “inactive” throughout. Also, the Potency entry in [14] and in [19] was “inactive” throughout. Further, the call in [13] was inactive.
For the molecule `CCCCC(CC)COC(=O)COc1ccc(Cl)cc1Cl` (stereo not drawn), the Potency result in experiment [1], in experiment [2], in [3], in experiment [16], in experiment [17] and in experiment [6] was “inactive” in each case. Besides, the Potency entry in experiment [8], in [10], in experiment [11], in experiment [12], in experiment [14] and in experiment [19] was “inactive” throughout. In addition, the result in experiment [13] and in [20] was inactive.
Consider `CCCCCCCCO[C@@H]1O[C@H](CO)[C@@H](O)[C@H](O)[C@H]1O`, for which the Potency result in experiment [1], in experiment [2], in experiment [3], in [5], in experiment [16] and in [17] was “inactive” throughout. The Potency entry in experiment [6], in experiment [7], in [8], in experiment [18], in experiment [9] and in experiment [10] was “inactive” in each case. Also, the Potency result in [11], in experiment [12], in experiment [14] and in experiment [19] was “inactive” each time. Further, the molecule was classed as inactive in experiment [13] and in experiment [20].
